From the supplement of paper PMC10849652
The full data set covers some 7,900 targets. This sample favours those with a hit. About 0.6% of all pairs of compound and target were hits. Unmarked numbers belong to inactive results.

Key:
Assay in all cases: log2 fold change, soluble protein after heating vs DMSO (PISA); higher = thermal stabilisation; K562 cells, 10 uM, 30 min; active = over 0.2 and 3.5 SD of the protein, either way, in both replicates (recomputed)
[1] = compound: Cc1ccc(NC(=O)c2ccc(CN3CC[C@H](N(C)C)C3)c(C(F)(F)F)c2)cc1Nc1nccc(-c2cncnc2)n1 [bafetinib]
In short: (§1)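 K562 cells (2×10^6 cells/mL) were treated with 10 μM compound for 30 min, and aliquots were heated for 3 min over 48°C-58°C. Pooled aliquots were extracted in PBS with 0.5% NP-40 at 4°C, and the supernatant after 21,000xg for 90 min was measured by TMTpro 16plex LC-MS/MS with channel sums equalised. Reported thermal stability, relative to control samples and from duplicates, is a log2 fold change.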

[2] = compound: Cc1cccc(CC(=O)N2CCc3c2ccc(-c2cn(C)c4ncnc(N)c24)c3F)n1
In short: as §1

[3] = compound: Cc1cn(-c2cc(NC(=O)c3ccc(C)c(Nc4nccc(-c5cccnc5)n4)c3)cc(C(F)(F)F)c2)cn1 [nilotinib]
In short: as §1

[4] = compound: Cc1nc(Nc2n[nH]c3c2CN(C(=O)N[C@H](CN(C)C)c2ccccc2)C3(C)C)c2sccc2n1
In short: as §1

[5] = compound: Cc1nc(Nc2ncc(C(=O)Nc3c(C)cccc3Cl)s2)cc(N2CCN(CCO)CC2)n1 [dasatinib]
In short: as §1

[6] = compound: Cc1ncc(-c2ccnc(Nc3ccc(S(C)(=O)=O)cc3)n2)n1C(C)C
In short: as §1

[7] = compound: Cn1cc(-c2ccc3c(c2)CCN3C(=O)Cc2cccc(C(F)(F)F)c2)c2c(N)ncnc21
In short: as §1

[8] = compound: Cn1cc(-c2ccc3nnc(C(F)(F)c4ccc5ncccc5c4)n3n2)cn1
In short: as §1

[9] = compound: Cn1cncc1[C@@](N)(c1ccc(Cl)cc1)c1ccc2c(c1)c(-c1cccc(Cl)c1)cc(=O)n2C [tipifarnib]
In short: as §1

[10] = compound: FC(F)(F)c1ccc(/C=C/c2nc(COc3ccc(CCCCn4ccnn4)cc3)co2)cc1 [mubritinib]
In short: as §1

UniProt P49189, sequence (P49189 whole entry, looked up): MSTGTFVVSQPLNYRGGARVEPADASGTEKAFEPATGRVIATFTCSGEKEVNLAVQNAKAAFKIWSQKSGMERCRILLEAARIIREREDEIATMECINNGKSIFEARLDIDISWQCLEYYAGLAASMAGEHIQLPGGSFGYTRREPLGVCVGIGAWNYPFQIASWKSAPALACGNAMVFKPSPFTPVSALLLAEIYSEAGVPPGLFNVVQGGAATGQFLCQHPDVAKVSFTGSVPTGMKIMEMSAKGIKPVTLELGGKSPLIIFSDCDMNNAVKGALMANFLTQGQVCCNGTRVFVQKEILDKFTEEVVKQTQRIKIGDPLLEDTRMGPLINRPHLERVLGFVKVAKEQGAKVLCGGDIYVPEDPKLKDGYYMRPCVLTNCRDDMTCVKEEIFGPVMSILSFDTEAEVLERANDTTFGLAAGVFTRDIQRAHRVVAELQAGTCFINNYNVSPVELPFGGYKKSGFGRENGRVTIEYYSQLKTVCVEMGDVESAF
UniProt P98196, sequence (P98196 whole entry, looked up): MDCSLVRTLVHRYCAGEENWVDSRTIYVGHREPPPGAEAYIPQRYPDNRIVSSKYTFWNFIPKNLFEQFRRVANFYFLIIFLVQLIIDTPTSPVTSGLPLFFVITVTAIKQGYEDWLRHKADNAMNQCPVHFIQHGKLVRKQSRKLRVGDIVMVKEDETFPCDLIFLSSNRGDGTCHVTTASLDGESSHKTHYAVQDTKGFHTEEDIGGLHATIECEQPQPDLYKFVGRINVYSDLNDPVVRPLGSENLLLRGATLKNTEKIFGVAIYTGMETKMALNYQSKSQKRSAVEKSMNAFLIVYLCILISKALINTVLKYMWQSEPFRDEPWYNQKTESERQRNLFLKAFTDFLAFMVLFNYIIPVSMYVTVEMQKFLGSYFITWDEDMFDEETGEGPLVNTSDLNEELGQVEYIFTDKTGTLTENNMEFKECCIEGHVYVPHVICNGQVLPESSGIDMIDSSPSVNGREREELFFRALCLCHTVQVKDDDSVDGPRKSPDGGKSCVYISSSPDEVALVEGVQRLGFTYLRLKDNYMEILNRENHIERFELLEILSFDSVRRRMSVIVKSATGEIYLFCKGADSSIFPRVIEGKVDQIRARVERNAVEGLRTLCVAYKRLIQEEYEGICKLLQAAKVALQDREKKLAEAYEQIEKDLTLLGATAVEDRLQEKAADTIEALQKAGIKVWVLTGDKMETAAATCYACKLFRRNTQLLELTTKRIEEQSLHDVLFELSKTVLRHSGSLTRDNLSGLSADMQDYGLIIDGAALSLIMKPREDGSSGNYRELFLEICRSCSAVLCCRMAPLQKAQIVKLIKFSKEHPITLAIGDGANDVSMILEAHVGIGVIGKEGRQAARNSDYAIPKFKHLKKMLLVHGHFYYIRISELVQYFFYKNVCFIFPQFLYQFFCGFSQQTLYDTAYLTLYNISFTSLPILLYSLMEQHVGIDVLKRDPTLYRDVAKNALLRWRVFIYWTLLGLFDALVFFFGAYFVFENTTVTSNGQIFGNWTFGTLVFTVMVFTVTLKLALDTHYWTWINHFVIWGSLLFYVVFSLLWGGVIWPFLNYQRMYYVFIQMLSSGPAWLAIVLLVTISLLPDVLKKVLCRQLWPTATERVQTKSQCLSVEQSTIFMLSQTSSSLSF
UniProt Q9UQB8, sequence (Q9UQB8 whole entry, looked up): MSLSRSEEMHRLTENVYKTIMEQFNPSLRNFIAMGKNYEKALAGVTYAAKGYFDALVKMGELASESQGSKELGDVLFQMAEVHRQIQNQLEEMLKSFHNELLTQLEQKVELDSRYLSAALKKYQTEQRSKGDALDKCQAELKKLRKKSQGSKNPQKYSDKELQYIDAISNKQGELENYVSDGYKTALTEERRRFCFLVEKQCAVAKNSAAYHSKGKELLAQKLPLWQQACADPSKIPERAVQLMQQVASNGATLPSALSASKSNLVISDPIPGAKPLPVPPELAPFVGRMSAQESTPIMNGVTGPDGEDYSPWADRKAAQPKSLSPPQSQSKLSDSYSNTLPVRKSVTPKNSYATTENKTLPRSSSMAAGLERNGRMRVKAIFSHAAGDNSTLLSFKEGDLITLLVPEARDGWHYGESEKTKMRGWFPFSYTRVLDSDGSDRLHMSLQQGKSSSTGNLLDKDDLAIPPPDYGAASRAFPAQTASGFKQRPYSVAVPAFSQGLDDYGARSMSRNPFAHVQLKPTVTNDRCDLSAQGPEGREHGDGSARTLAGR
UniProt Q9NX46, sequence (Q9NX46 whole entry, looked up): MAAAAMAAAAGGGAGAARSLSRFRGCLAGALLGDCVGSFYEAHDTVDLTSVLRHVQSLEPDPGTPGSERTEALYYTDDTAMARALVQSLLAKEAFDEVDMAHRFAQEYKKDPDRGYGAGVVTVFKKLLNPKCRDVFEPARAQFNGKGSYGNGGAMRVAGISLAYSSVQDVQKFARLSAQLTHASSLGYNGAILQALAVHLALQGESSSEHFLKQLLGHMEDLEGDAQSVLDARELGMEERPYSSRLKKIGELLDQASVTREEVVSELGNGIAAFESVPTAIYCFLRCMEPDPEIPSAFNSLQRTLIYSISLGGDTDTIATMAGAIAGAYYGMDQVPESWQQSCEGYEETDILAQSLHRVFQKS
UniProt O15440, sequence (O15440 whole entry, looked up): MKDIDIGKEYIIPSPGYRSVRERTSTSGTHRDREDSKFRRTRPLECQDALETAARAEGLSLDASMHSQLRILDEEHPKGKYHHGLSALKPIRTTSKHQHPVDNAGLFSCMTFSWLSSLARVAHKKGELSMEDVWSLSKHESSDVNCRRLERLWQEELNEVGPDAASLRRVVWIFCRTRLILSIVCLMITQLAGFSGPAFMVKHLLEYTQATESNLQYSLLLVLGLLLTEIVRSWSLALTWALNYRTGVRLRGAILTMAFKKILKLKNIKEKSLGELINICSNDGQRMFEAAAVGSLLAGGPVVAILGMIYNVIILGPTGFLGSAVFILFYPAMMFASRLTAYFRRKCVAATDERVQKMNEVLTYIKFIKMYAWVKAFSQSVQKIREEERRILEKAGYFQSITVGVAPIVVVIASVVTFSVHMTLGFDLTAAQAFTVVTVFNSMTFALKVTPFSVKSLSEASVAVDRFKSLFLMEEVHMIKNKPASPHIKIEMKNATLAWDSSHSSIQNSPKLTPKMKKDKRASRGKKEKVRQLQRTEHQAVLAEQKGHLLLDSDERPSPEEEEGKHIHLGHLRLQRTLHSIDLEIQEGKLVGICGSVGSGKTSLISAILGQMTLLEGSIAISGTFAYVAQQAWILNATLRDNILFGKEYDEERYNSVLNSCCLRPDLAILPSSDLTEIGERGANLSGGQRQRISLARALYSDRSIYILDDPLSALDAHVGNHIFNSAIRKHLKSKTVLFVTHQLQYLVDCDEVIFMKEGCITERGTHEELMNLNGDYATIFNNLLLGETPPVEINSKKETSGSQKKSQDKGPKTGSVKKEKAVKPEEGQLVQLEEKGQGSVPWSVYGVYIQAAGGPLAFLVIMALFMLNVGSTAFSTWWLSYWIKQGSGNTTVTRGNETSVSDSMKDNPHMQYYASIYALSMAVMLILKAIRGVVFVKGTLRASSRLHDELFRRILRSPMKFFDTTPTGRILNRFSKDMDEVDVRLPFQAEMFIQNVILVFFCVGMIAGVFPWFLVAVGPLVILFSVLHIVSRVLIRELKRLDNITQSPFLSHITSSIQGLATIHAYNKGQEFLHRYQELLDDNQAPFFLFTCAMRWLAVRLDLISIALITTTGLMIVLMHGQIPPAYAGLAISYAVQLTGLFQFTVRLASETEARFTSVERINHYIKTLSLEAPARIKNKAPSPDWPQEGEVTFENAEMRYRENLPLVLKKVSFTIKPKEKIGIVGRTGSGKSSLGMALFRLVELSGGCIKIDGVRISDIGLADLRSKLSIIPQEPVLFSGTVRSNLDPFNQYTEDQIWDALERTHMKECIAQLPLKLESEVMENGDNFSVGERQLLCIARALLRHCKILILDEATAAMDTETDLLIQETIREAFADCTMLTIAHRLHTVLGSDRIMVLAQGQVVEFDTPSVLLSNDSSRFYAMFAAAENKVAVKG
UniProt Q96GS6, sequence (Q96GS6 whole entry, looked up): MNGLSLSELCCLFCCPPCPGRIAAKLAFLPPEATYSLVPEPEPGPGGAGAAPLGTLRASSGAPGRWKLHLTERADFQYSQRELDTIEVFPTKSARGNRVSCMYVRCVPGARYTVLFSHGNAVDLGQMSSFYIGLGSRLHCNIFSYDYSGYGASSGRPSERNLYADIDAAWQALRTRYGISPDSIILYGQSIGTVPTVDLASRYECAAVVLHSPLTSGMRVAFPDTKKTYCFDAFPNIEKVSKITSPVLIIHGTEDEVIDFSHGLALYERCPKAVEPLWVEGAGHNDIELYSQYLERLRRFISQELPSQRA
UniProt Q2TAA5, sequence (Q2TAA5 whole entry, looked up): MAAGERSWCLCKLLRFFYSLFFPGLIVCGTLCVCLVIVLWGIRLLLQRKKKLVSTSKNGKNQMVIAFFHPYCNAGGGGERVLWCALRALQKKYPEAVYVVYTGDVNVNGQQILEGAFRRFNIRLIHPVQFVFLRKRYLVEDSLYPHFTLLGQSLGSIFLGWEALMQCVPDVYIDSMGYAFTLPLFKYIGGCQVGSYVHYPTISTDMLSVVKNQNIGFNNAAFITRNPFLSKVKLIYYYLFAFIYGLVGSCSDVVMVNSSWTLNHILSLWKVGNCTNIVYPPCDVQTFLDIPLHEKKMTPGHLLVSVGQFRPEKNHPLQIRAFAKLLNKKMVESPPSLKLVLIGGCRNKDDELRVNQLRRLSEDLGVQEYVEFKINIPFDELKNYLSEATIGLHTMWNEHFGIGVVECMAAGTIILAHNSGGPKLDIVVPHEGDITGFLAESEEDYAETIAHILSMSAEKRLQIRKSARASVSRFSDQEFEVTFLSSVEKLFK
UniProt P56211, sequence (P56211 whole entry, looked up): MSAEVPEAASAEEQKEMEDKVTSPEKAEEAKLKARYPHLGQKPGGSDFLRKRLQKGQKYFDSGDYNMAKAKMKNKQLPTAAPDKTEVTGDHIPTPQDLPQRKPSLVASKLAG

Row | Target | log2 fold change [1] | log2 fold change [2] | log2 fold change [3] | log2 fold change [4] | log2 fold change [5] | log2 fold change [6] | log2 fold change [7] | log2 fold change [8] | log2 fold change [9] | log2 fold change [10]
1 | AP2M1 (UniProt Q96CW1) | 0.042 | -0.012 | 0.012 | 0.031 | 0.048 | -0.02 | -0.013 | -0.004 | 0.02 | -0.035
2 | ARPP19 (UniProt P56211) | -0.057 | 0.005 | 0.02 | -0.041 | 0.045 | -0.004 | 0.033 | -0.022 | -0.055 | 0.002
3 | ATP1A1 (UniProt P05023) | 0.018 | 0.102 | 0.062 | 0.008 | 0.07 | 0.005 | 0.04 | 0.001 | -0.011 | 0.023
4 | AKAP8L (UniProt Q9ULX6) | -0.078 | -0.039 | 0.044 | -0.02 | -0.161 | -0.052 | -0.036 | -0.14 | 0.039 | 0.003
5 | ATP11A (UniProt P98196) | -0.028 | -0.002 | 0.113 | -0.012 | -0.01 | 0.029 | -0.006 | 0.01 | 0.051 | 0.056
6 | ATP2A3 isoform 2 (UniProt Q93084) | -0.063 | -0.001 | -0.057 | -0.064 | -0.005 | 0.058 | -0.014 | 0.076 | 0.025 | -0.044
7 | ADPRHL2 (UniProt Q9NX46) | 0.201 | 0.029 | 0.013 | 0.164 | -0.034 | 0.124 | 0.082 | 0.052 | -0.159 | 0.349 (active)
8 | ATP13A3 (UniProt Q9H7F0) | -0.067 | 0.116 | -0.015 | -0.06 | 0.008 | 0.024 | -0.099 | 0.002 | 0.098 | -0.049
9 | ABHD17A isoform 2 (UniProt Q96GS6) | -0.051 | 0.044 | -0.054 | 0.047 | -0.023 | 0.018 | 0.028 | 0.068 | -0.042 | 0.061
10 | AARS2 (UniProt Q5JTZ9) | -0.07 | 0.011 | -0.085 | -0.047 | -0.184 | -0.036 | 0.052 | 0.05 | -0.063 | -0.143
11 | ARHGAP1 (UniProt Q07960) | 0.001 | 0.016 | -0.019 | -0.056 | -0.101 | 0.007 | -0.025 | -0.008 | -0.069 | 0.01
12 | BOP1 (UniProt Q14137) | 0.031 | -0.083 | -0.028 | -0.159 | 0.02 | -0.122 | -0.038 | -0.087 | 0.114 | -0.114
13 | ACO2 (UniProt Q99798) | 0.021 | -0.025 | -0.02 | 0.013 | -0.118 | -0.013 | 0.043 | -0.016 | -0.064 | -0.522 (active)
14 | ABCC5 (UniProt O15440) | -0.027 | 0.068 | -0.21 | -0.219 (active) | -0.035 | -0.015 | 0.017 | 0.053 | -0.009 | 0.124
15 | ANKZF1 (UniProt Q9H8Y5) | 0.104 | -0.047 | -0.151 | -0.29 | -0.04 | 0.018 | -0.005 | -0.126 | 0.026 | -0.074
16 | ATP1B3 (UniProt P54709) | 0 | -0.039 | 0.06 | -0.003 | 0.027 | 0.021 | 0 | -0.02 | 0.065 | 0.043
17 | AIP (UniProt O00170) | 0.017 | 0.02 | -0.062 | -0.009 | -0.144 | 0.056 | 0.031 | 0.012 | -0.058 | 0.015
18 | APLP2 (UniProt Q06481) | 0.054 | -0.063 | 0.156 | -0.144 | 0.118 | 0.052 | -0.007 | -0.164 | -0.01 | -0.011
19 | BLOC1S3 (UniProt Q6QNY0) | -0.02 | 0.006 | -0.067 | 0.031 | -0.051 | -0.022 | 0.017 | 0.078 | -0.103 | -0.027
20 | ALDH9A1 isoform 3 (UniProt P49189) | -0.003 | 0.001 | 0.012 | -0.019 | 0.025 | -0.018 | 0.041 | 0.001 | -0.002 | -0.005
21 | ACACB (UniProt O00763) | 0.145 | -0.021 | -0.109 | -0.251 | -0.03 | -0.026 | -0.09 | -0.059 | -0.14 | -0.147
22 | ATR (UniProt Q13535) | -0.036 | -0.028 | -0.07 | 0.036 | -0.123 | -0.054 | 0.012 | 0.039 | -0.022 | -0.013
23 | ATP1A4 (UniProt Q13733) | 0.038 | 0.036 | 0.058 | -0.041 | 0.076 | 0.033 | 0.028 | -0.041 | -0.039 | 0.001
24 | ALG11 (UniProt Q2TAA5) | -0.078 | 0.086 | 0.001 | -0.037 | 0.005 | 0.129 | -0.072 | 0.028 | -0.016 | 0.066
25 | BAIAP2 (UniProt Q9UQB8) | -0.009 | 0.032 | -0.061 | -0.05 | -0.066 | -0.038 | 0.03 | -0.032 | -0.035 | 0.06
26 | AP2A2 isoform 2 (UniProt O94973) | 0.02 | 0.031 | -0.027 | 0.009 | 0.062 | -0.018 | 0.006 | -0.074 | -0.006 | 0.035
27 | ARRDC1 (UniProt Q8N5I2) | 0.014 | -0.035 | -0.045 | 0.065 | -0.073 | 0.079 | 0 | -0.087 | 0.011 | -0.112
